Source: PubChem BioAssay (The Scripps Research Institute Molecular Screening Center)
Hits are enriched below; roughly 2% of the tested compounds scored in any of these assays.
CHRM4 agonist = CHRM4 agonism in calcium assay. P08173. CHO-K1 hM4/Gqi5, Fluo-8 calcium fluorescence; vehicle 0%, full acetylcholine response 100%. activation, % at 3 µM. actives 0.14% (n = 360,000);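 active = activation above the run mean over all test wells plus 3 SD, cut at about 32% in these data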;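 also: peak over basal fluorescence ratio per well then scaled between controls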
Target sequence (P08173 whole entry, looked up): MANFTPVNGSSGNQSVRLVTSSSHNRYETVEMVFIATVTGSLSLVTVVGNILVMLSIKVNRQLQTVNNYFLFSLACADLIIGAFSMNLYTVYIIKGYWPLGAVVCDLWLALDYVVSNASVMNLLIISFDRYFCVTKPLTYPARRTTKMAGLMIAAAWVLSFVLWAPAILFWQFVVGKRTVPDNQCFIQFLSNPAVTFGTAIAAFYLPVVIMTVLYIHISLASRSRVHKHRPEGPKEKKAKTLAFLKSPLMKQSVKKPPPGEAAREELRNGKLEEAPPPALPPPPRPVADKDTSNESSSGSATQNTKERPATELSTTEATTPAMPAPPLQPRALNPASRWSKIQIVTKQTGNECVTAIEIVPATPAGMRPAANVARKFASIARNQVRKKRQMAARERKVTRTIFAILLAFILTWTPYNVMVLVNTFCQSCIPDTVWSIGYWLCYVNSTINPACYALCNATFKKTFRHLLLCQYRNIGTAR
CHO-K1 Ca PAM = nonselective activator or artifact in parental CHO-K1 calcium assay | actives 0.02% (n = 360,000) | activation, % at 3 µM | ATP EC20, Fluo-8 calcium fluorescence; 0% at ATP EC20, 100% at ATP max;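 active = activation above the run cutoff, the mean activation of all test compounds plus 3 SD, cut at about 40% in these data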;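 also: peak over basal fluorescence ratio in a 140 s read after ATP addition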
M1 ag parental = nonselective activator or artifact in parental CHO-K1 cells; Fluo-8 calcium fluorescence; scaled to maximal ATP response, vehicle zero; activation, % at 3 µM; actives 0.48% (n = 360,000); in the data active = activation above about 15%;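 also: untransfected CHO-K1 host cells lacking M1 receptor as counterscreen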
CHRM4 PAM = CHRM4 positive allosteric modulation; P08173; CHO-K1 hM4/Gqi5, Fluo-8 calcium fluorescence, ACh EC20; 0% = ACh EC20, 100% = maximal ACh; activation, % at 3 µM; actives 0.4% (n = 360,000); AID 624126;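 active = activation above its plate's cutoff, the mean activation of sample wells plus 3 SD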
CHO-K1 Ca antag = counter-screen for M1 antagonists: effect in parental CHO-K1 cells | inhibition, % at 3 µM | ATP-induced calcium, Fluo-8 fluorescence | actives 0.6% (n = 360,000);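 active = inhibition above a per-plate cutoff, the plate's mean sample inhibition plus 3 SD, cut at about 24% in these data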
M4 antag = CHRM4 antagonism in calcium assay; AID 624125; actives 0.73% (n = 360,000); CHO-hM4 cells, ACh EC80, Fluo-8 calcium fluorescence; inhibition, % at 3 µM; P08173;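 active = inhibition above its plate's cutoff, the mean inhibition of sample wells plus 3 SD, cut at about 27% in these data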
A number is an active result.

How did O=C(CN1CCN(S(=O)(=O)c2ccc(Br)cc2)CC1)Nc1ccc2c(c1)OCO2 do in these assays?
CHRM4 agonist: inactive; CHO-K1 Ca PAM: inactive; M1 ag parental: 22; CHRM4 PAM: inactive; CHO-K1 Ca antag: inactive; M4 antag: inactive

Results for O=C(COc1ccccc1)NC(=S)N1CCc2ccccc21 ?
CHRM4 agonist: inactive; CHO-K1 Ca PAM: inactive; M1 ag parental: inactive; CHRM4 PAM: inactive; CHO-K1 Ca antag: 24.2; M4 antag: inactive

What do the screens show for `O=P(Cc1ccccn1)(c1ccccc1)c1ccccc1`?
CHRM4 agonist: inactive; CHO-K1 Ca PAM: inactive; M1 ag parental: inactive; CHRM4 PAM: inactive; CHO-K1 Ca antag: inactive; M4 antag: inactive

How did Cc1sc2nc3ccc(NCc4ccco4)nn3c(=O)c2c1C do in these assays?
CHRM4 agonist: inactive; CHO-K1 Ca PAM: inactive; M1 ag parental: inactive; CHRM4 PAM: inactive; CHO-K1 Ca antag: inactive; M4 antag: inactive

Results for CCOC(=O)C1CCCN(CCc2ccccc2)C1 (stereo not drawn) ?
CHRM4 agonist: inactive; CHO-K1 Ca PAM: inactive; M1 ag parental: inactive; CHRM4 PAM: inactive; CHO-K1 Ca antag: inactive; M4 antag: 37

How did COc1cc2[nH]c(=O)n(CCCC(=O)NCCc3ccccc3)c(=O)c2cc1OC do in these assays?
CHRM4 agonist: inactive; CHO-K1 Ca PAM: inactive; M1 ag parental: inactive; CHRM4 PAM: inactive; CHO-K1 Ca antag: inactive; M4 antag: inactive

Results for COc1ccc(OC)c(-c2nnc3n2N=C(c2ccc(OC(F)F)c(OCC4CC4)c2)CS3)c1 ?
CHRM4 agonist: inactive; CHO-K1 Ca PAM: inactive; M1 ag parental: inactive; CHRM4 PAM: inactive; CHO-K1 Ca antag: inactive; M4 antag: 27.6

How did Cc1cc([N+](=O)[O-])cc2c1NC(=O)C2(O)N1CCCC(C)C1 (stereo not drawn) do in these assays?
CHRM4 agonist: inactive; CHO-K1 Ca PAM: inactive; M1 ag parental: inactive; CHRM4 PAM: inactive; CHO-K1 Ca antag: inactive; M4 antag: inactive

What do the screens show for `CCOc1ccccc1-c1cc(C(=O)Nc2ccc(C(=O)O)cc2)c2ccccc2n1`?
CHRM4 agonist: inactive; CHO-K1 Ca PAM: inactive; M1 ag parental: inactive; CHRM4 PAM: 13.9; CHO-K1 Ca antag: inactive; M4 antag: inactive

Results for Cc1nc2ccccc2n1Cc1ccccc1Br ?
CHRM4 agonist: inactive; CHO-K1 Ca PAM: inactive; M1 ag parental: 23; CHRM4 PAM: inactive; CHO-K1 Ca antag: inactive; M4 antag: inactive

What do the screens show for `Cc1ccc2c(c1)c1c3n2CCN=C3CCC1`?
CHRM4 agonist: inactive; CHO-K1 Ca PAM: inactive; M1 ag parental: inactive; CHRM4 PAM: inactive; CHO-K1 Ca antag: inactive; M4 antag: inactive

How did CC(C)CSC1=NSC2=NC(=O)/C(=C\c3coc4ccccc4c3=O)C(=N)N12 do in these assays?
CHRM4 agonist: 89; CHO-K1 Ca PAM: inactive; M1 ag parental: 107; CHRM4 PAM: inactive; CHO-K1 Ca antag: 60; M4 antag: 52

How did CC[n+]1c(/C=C2\Sc3ccccc3N2C)ccc2cccc(C)c21 do in these assays?
CHRM4 agonist: inactive; CHO-K1 Ca PAM: inactive; M1 ag parental: 19; CHRM4 PAM: inactive; CHO-K1 Ca antag: 31; M4 antag: inactive

Results for c1ccc(-c2nc3ccccn3c2NCc2ccc3c(c2)OCO3)cc1 ?
CHRM4 agonist: inactive; CHO-K1 Ca PAM: inactive; M1 ag parental: inactive; CHRM4 PAM: inactive; CHO-K1 Ca antag: inactive; M4 antag: inactive

Results for Cc1nc2nc(SCC(=O)NCCCN3CCCCCC3)nn2c(C)c1Cc1ccccc1 ?
CHRM4 agonist: inactive; CHO-K1 Ca PAM: inactive; M1 ag parental: inactive; CHRM4 PAM: inactive; CHO-K1 Ca antag: inactive; M4 antag: 38

How did COc1ccc(NC(=O)CC2SC(N3CCOCC3)=NC2=O)c(OC)c1 (stereo not drawn) do in these assays?
CHRM4 agonist: inactive; CHO-K1 Ca PAM: inactive; M1 ag parental: inactive; CHRM4 PAM: inactive; CHO-K1 Ca antag: inactive; M4 antag: inactive

How did N#CC1=C(N)OC2=C(C(=O)CC(c3ccccc3)C2)C1c1ccc2c(c1)OCO2 (stereo not drawn) do in these assays?
CHRM4 agonist: inactive; CHO-K1 Ca PAM: inactive; M1 ag parental: inactive; CHRM4 PAM: inactive; CHO-K1 Ca antag: inactive; M4 antag: 38.0

Results for Clc1cccc(-c2ccc(-c3nc4ccccn4c3NCc3ccccc3)cc2)c1 ?
CHRM4 agonist: inactive; CHO-K1 Ca PAM: inactive; M1 ag parental: inactive; CHRM4 PAM: inactive; CHO-K1 Ca antag: inactive; M4 antag: 29.4

What do the screens show for `COC(=O)c1cn(Cc2ccccc2C)nn1`?
CHRM4 agonist: inactive; CHO-K1 Ca PAM: inactive; M1 ag parental: inactive; CHRM4 PAM: 22; CHO-K1 Ca antag: inactive; M4 antag: inactive

Results for COc1ccc(OCC(=O)NC(=S)N2CCCc3ccccc32)cc1 ?
CHRM4 agonist: inactive; CHO-K1 Ca PAM: inactive; M1 ag parental: inactive; CHRM4 PAM: inactive; CHO-K1 Ca antag: inactive; M4 antag: inactive

What do the screens show for `Cc1ccc(C2=NOC(=O)/C2=C\c2ccccc2)cc1`?
CHRM4 agonist: inactive; CHO-K1 Ca PAM: inactive; M1 ag parental: inactive; CHRM4 PAM: inactive; CHO-K1 Ca antag: inactive; M4 antag: inactive

How did O=C(COc1ncnc2ccccc12)Nc1cc([N+](=O)[O-])ccc1F do in these assays?
CHRM4 agonist: inactive; CHO-K1 Ca PAM: inactive; M1 ag parental: 17; CHRM4 PAM: inactive; CHO-K1 Ca antag: inactive; M4 antag: inactive

Results for O=C(c1cc(COc2cccc(C(F)(F)F)c2)on1)N1CCC(Oc2cccnc2)CC1 ?
CHRM4 agonist: inactive; CHO-K1 Ca PAM: inactive; M1 ag parental: inactive; CHRM4 PAM: inactive; CHO-K1 Ca antag: 24; M4 antag: inactive

What do the screens show for `Cc1cc(-c2csc(NC(=O)c3ccc(=O)[nH]c3)n2)c(C)n1Cc1ccccc1`?
CHRM4 agonist: inactive; CHO-K1 Ca PAM: inactive; M1 ag parental: inactive; CHRM4 PAM: inactive; CHO-K1 Ca antag: inactive; M4 antag: inactive

How did CCN(CC)CCNC(=O)c1ccc(NC(=O)c2cn(-c3ccccc3)nc2-c2cccs2)cc1 do in these assays?
CHRM4 agonist: inactive; CHO-K1 Ca PAM: inactive; M1 ag parental: inactive; CHRM4 PAM: inactive; CHO-K1 Ca antag: inactive; M4 antag: inactive

What do the screens show for `CCC1=NN2C(=N)/C(=C/c3cc(C)n(Cc4ccccc4)c3C)C(=O)N=C2S1`?
CHRM4 agonist: 53; CHO-K1 Ca PAM: inactive; M1 ag parental: 20; CHRM4 PAM: inactive; CHO-K1 Ca antag: inactive; M4 antag: inactive

What do the screens show for `Cc1nc2ccccc2n1Cc1ccc(Br)cc1`?
CHRM4 agonist: inactive; CHO-K1 Ca PAM: inactive; M1 ag parental: inactive; CHRM4 PAM: inactive; CHO-K1 Ca antag: 31; M4 antag: inactive

Results for CC(C)NS(=O)(=O)c1ccc(CCC(=O)Nc2cc(Cl)ccc2Oc2ccccc2)cc1 ?
CHRM4 agonist: inactive; CHO-K1 Ca PAM: inactive; M1 ag parental: inactive; CHRM4 PAM: inactive; CHO-K1 Ca antag: inactive; M4 antag: inactive

How did CC(C)(C)CNC(=O)c1cccc2c1C(=O)c1ccc(N3CCCC3)cc1S2(=O)=O do in these assays?
CHRM4 agonist: 39; CHO-K1 Ca PAM: inactive; M1 ag parental: inactive; CHRM4 PAM: inactive; CHO-K1 Ca antag: inactive; M4 antag: inactive
